Compound activity: PubChem BioAssay, Milwaukee Institute for Drug Discovery
Cy5 interf NS3h = Cy5 fluorescence interference, HCV helicase counter-screen; Cy5-dT15 DNA with NS3h; actives lie on both sides; signal over control mean, under 1 quenches; fluorescence interference ratio at 100 µM; 16,000 compounds, 6% hits;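 active = compound fluorescence over control fluorescence at most 0.8, a quencher, or at least a set upper limit, an enhancer; inactive = ratio between 0.8 and the set upper limit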
NS3h inh CB = blocks HCV NS3 helicase binding to DNA. NS3h Cy5-dT15 DNA binding, fluorescence polarization. inhibition, % at 100 µM. 16,000 compounds, 1.6% hits;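 active = inhibition above the average over every tested compound plus 3 SD, cut at about 40% in these data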
NS3h confirm = confirmation of hepatitis C virus NS3 helicase inhibitors. shares compounds with NS3h inh CB. NS3h binding to Cy5-dT15 DNA, fluorescence polarization. inhibition, % at 100 µM. 240 compounds, 20% hits;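 active = percent inhibition of 50% or more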
SSB-DNA FP CB = counter-screen for HCV NS3 helicase inhibitors: E. coli SSB binding. shares compounds with NS3h inh CB. E. coli SSB binding Cy5-dT15, fluorescence polarization. inhibition, % at 100 µM. 240 compounds, 40% hits. AID 720486;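 active = inhibition of at least 50%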;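 note: displacers lower Cy5 polarization so higher inhibition means more SSB displaced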
Target sequence (P0AGE0 whole entry, looked up): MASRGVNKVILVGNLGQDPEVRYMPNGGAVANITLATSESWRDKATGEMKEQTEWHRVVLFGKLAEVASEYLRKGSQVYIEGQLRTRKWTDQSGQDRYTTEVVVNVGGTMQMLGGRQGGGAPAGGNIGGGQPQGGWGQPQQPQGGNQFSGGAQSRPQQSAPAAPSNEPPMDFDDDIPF
Cy5 SSB fluor CB = Cy5 fluorescence interference in NS3h counter-screen; Cy5-dT15/E. coli SSB fluorescence interference; actives lie on both sides; 240 compounds, 8% hits; shares compounds with NS3h inh CB; fluorescence interference ratio at 100 µM;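 active = fluorescence interference ratio at or above 1.2, signal boosting, or at or below 0.8, signal quenching; inactive = ratio between 0.8 and 1.2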;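 note: ratio of compound well signal to mean negative control signal so 1 means no effect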
Cy5 interf conf = confirmation counter-screen for HCV NS3 helicase inhibitors: fluorescence interference; shares compounds with NS3h inh CB; 240 compounds, 44% hits; Cy5-dT15 DNA/NS3h fluorescence interference counterscreen; fluorescence interference ratio at 100 µM, hits read low; AID 720489;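 active = fluorescence interference ratio at or below 0.8 quencher or at or above a set limitenhancer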;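 note: ratio of compound fluorescence to mean of negative controls so 1 means no interference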
* = called active by the depositor. In the library only some 6.9% were active in any assay of this set; here they are far more common.

SMILES | Cy5 interf NS3h | NS3h inh CB | others
O=C1NC(=S)NC(=O)C1=Cc1ccc(OCc2ccccc2)c(OCc2ccccc2)c1 | 0.84 | -2
O=C1NC(=O)N(c2ccccc2F)C(=O)/C1=C/c1ccc(-c2cc(C(=O)O)ccc2Cl)o1 | 1.1 | 36 | NS3h confirm=92*;SSB-DNA FP CB=28;Cy5 SSB fluor CB=0.98;Cy5 interf conf=0.83
O=C1NC(=S)NC(=O)C1=Cc1ccc(OCc2cccc3ccccc23)cc1 | 0.9 | 53* | NS3h confirm=29;SSB-DNA FP CB=66*;Cy5 SSB fluor CB=0.85;Cy5 interf conf=0.87
O=C1NC(=O)N(c2ccc(Br)cc2)C(=O)/C1=C/C=C/c1ccccc1 | 1.1 | 12
O=Cc1cn(Cc2ccc(Cl)c(Cl)c2)c2ccccc12 | 0.94 | -5
Cc1ccc(C)c(COc2cc(C)cc3oc(=O)c4c(c23)CCC4)c1 | 1.1 | 8
O=C1NC(=O)N(c2ccc(Cl)cc2)C(=O)/C1=C\c1cc(Br)cc(Cl)c1O | 0.89 | 14
CCCCCC1(C)NCCN2C(=O)CSC21 (stereo not drawn) | 1 | 3
O=C1c2ccccc2-c2onc3c(Br)cc(N4CC4)c1c23 | 0.78* | 8
Oc1ccc(Br)cc1CN1CCN(Cc2ccc(F)cc2)CC1 | 1 | -7
O=C1NC(=O)N(c2ccc(Cl)cc2)C(=O)/C1=C/c1ccccc1 | 0.97 | -28
COc1ccc(CN2CCNCC2)c(OC)c1 | 1 | -11
O=C(CF)NC(Nc1ccc(Br)cc1)C(Cl)(Cl)Cl (stereo not drawn) | 0.92 | 0
Cc1cccc(N2C(=O)NC(=O)/C(=C/c3ccc(-c4ccc(C(=O)O)c(Cl)c4)o3)C2=O)c1 | 1 | 28
COc1ccc(N2C(=O)/C(=C/c3ccc(-c4cc(C(=O)O)ccc4Cl)o3)C(=O)NC2=S)cc1 | 1.1 | 33 | NS3h confirm=35;SSB-DNA FP CB=67*;Cy5 SSB fluor CB=0.88;Cy5 interf conf=0.8*
O=C1/C(=C/c2ccccc2O)N2CCC1CC2 | 1.1 | -5
Nc1ccc(Oc2ccc(N)c(N)c2)cc1N | 0* | 0
O=C1NC(=O)C(=Cc2ccc(-c3ccc(C(=O)O)cc3)o2)C(=O)N1 | 0.97 | 69* | NS3h confirm=29;SSB-DNA FP CB=32;Cy5 SSB fluor CB=0.9;Cy5 interf conf=0.8*
O=C1NC(=S)N(c2ccccc2)C(=O)/C1=C/c1ccco1 | 0.89 | 94* | NS3h confirm=63*;SSB-DNA FP CB=100*;Cy5 SSB fluor CB=0.93;Cy5 interf conf=0.71*
O=C1NC(=S)NC(=O)C1=Cc1ccc(OCc2cccc(C(=O)O)c2)cc1 | 1.1 | 58* | NS3h confirm=38;SSB-DNA FP CB=89*;Cy5 SSB fluor CB=0.9;Cy5 interf conf=0.9
O=C(CN1CCCC1=O)NCc1ccccc1 | 1 | 16
COc1ccc(C(=O)NC(Cc2cnc[nH]2)C(=O)O)cc1 (stereo not drawn) | 1.1 | 0
CCNc1cc2oc(=O)cc(C(F)(F)F)c2cc1C | 0.96 | 36
CC(C)Oc1ccccc1C=C1C(=O)NC(=O)NC1=O | 1 | 42* | NS3h confirm=18;SSB-DNA FP CB=17;Cy5 SSB fluor CB=0.98;Cy5 interf conf=0.92
CCc1ccc(N2C(=O)NC(=O)/C(=C/C=C/c3ccco3)C2=O)cc1 | 0.84 | 42*
SMILES | Cy5 interf NS3h | NS3h inh CB | others
COc1cc(C=C2C(=O)N(C)C(=O)N(C)C2=O)ccc1OCCOc1ccccc1 | 0.95 | 5
Cc1ccc(C=C2C(=O)NC(=O)NC2=O)cc1[N+](=O)[O-] | 0.94 | 34
Cc1[nH]c2cc(S(=O)(=O)O)c(Oc3ccccc3)cc2c1CCN | 1 | 46* | NS3h confirm=27;SSB-DNA FP CB=98*;Cy5 SSB fluor CB=0.9;Cy5 interf conf=0.96
CSc1ccc(CN2CCN(Cc3cc(Br)ccc3O)CC2)cc1 | 0.93 | -3
COc1cccc(CN2CCN(C(=O)Cc3ccccc3)CC2)c1OC | 1 | -24
O=[N+]([O-])c1ccc(N2CCNCC2)cc1NCCOc1ccccc1 | 0.7* | 1
CN1CCN(c2ccc([N+](=O)[O-])c(NC3CC3)c2)CC1 | 0.87 | 4
COc1ccc(O)c(CN2CCN(Cc3ccc(F)cc3)CC2)c1 | 1.2* | 64* | NS3h confirm=3;SSB-DNA FP CB=11;Cy5 SSB fluor CB=0.94;Cy5 interf conf=0.97
Cc1ccc(C=C2C(=O)NC(=S)N(c3ccccc3F)C2=O)s1 | 1.1 | 42*
Cc1cc(C)cc(-n2c(C)cc(C=C3C(=O)NC(=O)NC3=O)c2C)c1 | 1 | 0
CCC1(c2ccccc2)C(=O)NC(=O)N(C(=O)c2ccccc2Br)C1=O (stereo not drawn) | 1 | 1
O=C1NC(=S)N(c2ccc(Br)cc2)C(=O)/C1=C/c1ccc(-c2ccccc2C(=O)O)o1 | 1 | 33
O=C(Nc1nc2ccccc2s1)C(Cl)(Cl)Cl | 0.94 | 4
O=C(Nc1ccc(Br)cc1C(=O)c1ccccc1)c1ccc([N+](=O)[O-])cc1 | 1.1 | -8
COc1ccc(C(c2c(O)c3ccccc3oc2=O)c2c(O)c3ccccc3oc2=O)cc1Cn1nc(C)c([N+](=O)[O-])c1C | 0.95 | 10
Cc1ccc(N2C(=O)NC(=O)/C(=C\c3ccc(-c4ccc(Cl)c(C(=O)O)c4)o3)C2=O)cc1 | 0.99 | 62* | NS3h confirm=75*;SSB-DNA FP CB=62*;Cy5 SSB fluor CB=0.92;Cy5 interf conf=1
CN(C)C(=O)C(c1ccccc1)c1ccccc1 | 0.96 | -1
O=C1CC(=O)N(c2ccc(F)cc2)C(=S)N1 | 1 | -3
Cc1cc(OCC(=O)c2ccccc2)c2c3c(c(=O)oc2c1)CCC3 | 1.1 | 7
Oc1ccc(Br)cc1CN1CCN(Cc2cccc(F)c2)CC1 | 0.98 | 0
CCn1cc(C=C2C(=O)NC(=O)NC2=O)c2ccccc21 | 0.73* | 7
Cc1c(C=O)c2ccccc2n1Cc1ccc(Cl)cc1 | 1 | 5
COc1ccccc1CN1CCN(Cc2cc(Br)ccc2O)CC1 | 1 | -3
O=C1NC(=O)C(=Cc2ccccc2OCCOc2ccc([N+](=O)[O-])cc2)C(=O)N1 | 0.82 | 22
Cc1cc(/C=C2\C(=O)NC(=O)N(c3cccc(Br)c3)C2=O)c(C)n1C | 1.2 | 5
SMILES | Cy5 interf NS3h | NS3h inh CB | others
O=C1NC(=O)N(c2ccc3c(c2)OCO3)C(=O)/C1=C/c1ccc(OCc2cccc(C(=O)O)c2)cc1 | 1.1 | 48* | NS3h confirm=20;SSB-DNA FP CB=58*;Cy5 SSB fluor CB=0.95;Cy5 interf conf=0.75*
CC1(C)CN1S(=O)(=O)c1ccc(Cl)cc1 (stereo not drawn) | 1.1 | -20
Cc1cc(-c2ccc(C=C3C(=O)NC(=O)NC3=O)o2)ccc1[N+](=O)[O-] | 0.76* | 11
O=C1c2ccccc2C(=O)N1Cc1nc2ccccc2c(=O)n1-c1ccncc1 | 0.95 | -1
COc1ccc(C=C2C(=O)NC(=O)NC2=O)cc1OCc1ccc(Cl)cc1Cl | 0.61* | -19
COc1ccc(-c2ccc(C=C3C(=O)NC(=O)NC3=O)o2)c([N+](=O)[O-])c1 | 0.44* | 38
Cc1ccc(S(=O)(=O)n2cc(C=C3C(=O)NC(=O)NC3=O)c3ccccc32)cc1 | 0.7* | 16
COc1ccc(O)c(CN2CCN(Cc3ccc(Br)cc3)CC2)c1 | 1 | 4
O=Cc1cn(Cc2ccccc2F)c2ccccc12 | 1 | 17
O=c1oc2ccccc2c2c1C(c1ccccc1)c1c(c3ccccc3oc1=O)O2 | 1 | -4
